Test results published in PubChem BioAssay (EPA / NIEHS).
Active and inactive are the calls of the source. How the source made its calls: active means hit-call score of the fitted dose curve at least 0.9, where 1 is the maximum; inactive means score below 0.9.

Columns and labels:
[1] = ATG_GLI_CIS: Attagene CIS-FACTORIAL HepG2 Assay for human Zinc Finger Protein GLI1 (AID 2282945); details: HepG2, Attagene cis-factorial reporter mRNA, GLI element; actives raise or lower the signal
How it was run: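 Transiently transfected HepG2 cells report endogenous transcription factor activity via cis-element-driven reporter units. After 24 h compound exposure, reporter mRNA was measured by RT-PCR with capillary electrophoresis; bidirectional fitting against DMSO baseline.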

[2] = ATG_GRE_CIS: Attagene CIS-FACTORIAL HepG2 Assay for human Glucocorticoid Response Elements (GRE) (AID 2282947); details: HepG2 GRE cis-reporter, Attagene multiplex mRNA; actives raise or lower the signal
How it was run: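 Read-out: fluorescent reporter-transcript fragments separated by capillary electrophoresis after RT-PCR. Transiently transfected HepG2 cells carrying cis-element-driven reporter units were dosed for 24 h; gain or loss of signal fitted against DMSO control.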

[3] = ATG_ISRE_CIS: Attagene CIS-FACTORIAL HepG2 Assay for human Interferon Regulatory Factor 1 (IRF1) binding to an Interferon-Stimulated Response Element (ISRE) (AID 2282948); details: HepG2 ISRE cis-reporter (Attagene), mRNA transcription readout; actives raise or lower the signal
How it was run: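 Uses HepG2 liver cells transfected with cis-regulated reporters and measures mRNA 24 h post-dosing through RT-PCR, primer-extension labelling and capillary electrophoresis, with DMSO as negative control.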

[4] = ATG_M_32_CIS: Attagene CIS-FACTORIAL HepG2 Assay for M32 Transcription Factor (Internal Marker) (AID 2282949); details: HepG2 Attagene cis-factorial M32 reporter, mRNA; actives raise or lower the signal;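 further: background control marker of the multiplexed CIS panel rather than a real target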
How it was run: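 Transient MRTU transfection of HepG2; 24 h compound treatment; TriZol RNA, oligo(dT) RT, reporter PCR, 6-FAM primer extension, HpaI cut, CE. Gain/loss of signal vs DMSO.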

[5] = ATG_M_06_CIS: Attagene CIS-FACTORIAL HepG2 Assay for M06 Transcription Factor (Internal Marker) (AID 2282950); details: HepG2 Attagene CIS-FACTORIAL M06 internal marker reporter; actives raise or lower the signal
How it was run: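 Steps: transfect HepG2 with multiplexed cis-element reporter constructs; dose chemical 24 h; extract RNA with DNase treatment; reverse-transcribe, PCR-amplify, 6-FAM label, HpaI digest; separate fragments by capillary electrophoresis. Activity fitted both directions versus DMSO.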

[6] = target: Hypoxia-inducible factor 1-alpha (Homo sapiens) (UniProt Q16665); experiment: ATG_HIF1a_CIS: Attagene CIS-FACTORIAL HepG2 Assay for human Hypoxia Inducible Factor 1 (HIF1A) (AID 2282951); details: HepG2 Attagene cis-factorial HIF1a reporter transcription; actives raise or lower the signal
How it was run: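 Transient MRTU transfection of human HepG2 liver cells, 24 h compound treatment, then total RNA isolation, oligo(dT) reverse transcription, PCR amplification, fluorescent labelling and capillary electrophoresis of reporter fragments. Gain or loss relative to DMSO.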

[7] = target: Hepatocyte nuclear factor 6 (Homo sapiens) (UniProt Q9UBC0); experiment: ATG_HNF6_CIS: Attagene CIS-FACTORIAL HepG2 Assay for human Hepatocyte Nuclear Factor 6 (HNF6) (AID 2282952); details: HepG2 Attagene cis-factorial HNF6 reporter transcription; actives raise or lower the signal
How it was run: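 Activity values derive from bidirectional fitting against DMSO of reporter mRNA levels, measured by capillary electrophoresis of labelled RT-PCR products from HepG2 cells exposed 24 h.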

[8] = target: Heat shock factor protein 1 (Homo sapiens) (UniProt Q00613); experiment: ATG_HSE_CIS: Attagene CIS-FACTORIAL HepG2 Assay for human Heat Shock Transcription Factor 1 (HSE) (AID 2282953); details: HepG2 HSE cis-reporter, Attagene RNA transcription; actives raise or lower the signal
How it was run: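 Cells were transfected with cis-element-driven reporter constructs, dosed for 24 h, then total RNA was reverse-transcribed and reporter cDNA amplified, FAM-labelled and digested with HpaI. Fragments were resolved by capillary electrophoresis; gain or loss was fitted against DMSO.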

[9] = ATG_MRE_CIS: Attagene CIS-FACTORIAL HepG2 Assay for human Metal Responsive Element (MRE) (AID 2282954); details: HepG2 MRE cis-reporter transcription, Attagene multiplex; actives raise or lower the signal
How it was run: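 RT-PCR/capillary electrophoresis readout of reporter mRNA, 24 h post-dosing, in HepG2 cells transfected with multiplexed cis-regulated reporter constructs. Gain or loss of signal fitted bidirectionally against DMSO baseline.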

[10] = ATG_PBREM_CIS: Attagene CIS-FACTORIAL HepG2 Assay for human Phenobarbital-responsive Enhancer Module (PBREM) (AID 2282955); details: HepG2 PBREM cis-reporter, Attagene multiplexed transcription; actives raise or lower the signal
How it was run: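 Endogenous transcription factors in human liver HepG2 cells drive a PBREM cis-element reporter, whose transcript level after 24 h treatment is quantified by RT-PCR with capillary electrophoresis; activity fitted in both directions against DMSO.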

[11] = target: Paired box protein Pax-6 (Homo sapiens) (UniProt P26367); experiment: ATG_Pax6_CIS: Attagene CIS-FACTORIAL HepG2 Assay for human Paired Box 6 (PAX6) (AID 2282956); details: HepG2 CIS-FACTORIAL PAX6 reporter transcription, RNA readout; actives raise or lower the signal
How it was run: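 DMSO-referenced bidirectional fits of reporter mRNA fluorescence; HepG2 with transient cis-promoter MRTUs, 24 h post-dose, RT-PCR plus capillary electrophoresis detection.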

[12] = ATG_PXRE_CIS: Attagene CIS-FACTORIAL HepG2 Assay for human Pregnane X Receptor Element (PXRE) (AID 2282957); details: HepG2 Attagene CIS-FACTORIAL PXRE reporter, mRNA; actives raise or lower the signal
How it was run: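 Fluorescent capillary electrophoresis of amplified reporter cDNA gave the signal, collected 24 h after dosing HepG2 cells that held transfected cis-element reporter constructs.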

[13] = ATG_PPRE_CIS: Attagene CIS-FACTORIAL HepG2 Assay for human Peroxisome Proliferator-activated Response Element (PPRE) (AID 2282958); details: HepG2 PPRE cis-element reporter, Attagene transcription factor profiling; actives raise or lower the signal
How it was run: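 HepG2, transient MRTU transfection (cis promoter elements, endogenous TFs). 24 h dosing. RNA → oligo(dT) RT → PCR → 6-FAM primer extension → HpaI digest → CE. Bidirectional fit vs DMSO.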

[14] = ATG_RORE_CIS: Attagene CIS-FACTORIAL HepG2 Assay for human RAR-related Orphan Receptor Element (RORE) (AID 2282959); details: HepG2 Attagene cis-factorial RORE reporter, mRNA; actives raise or lower the signal
How it was run: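 Transient MRTU transfection of human HepG2 liver cells (FuGene 6); 24 h compound exposure; TriZol RNA, oligo(dT) RT, PCR, FAM labeling, HpaI cut, CE fragment analysis. DMSO = negative control/baseline.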

[15] = ATG_Sox_CIS: Attagene CIS-FACTORIAL HepG2 Assay for human SRY-box transcription factor (SOX) (AID 2282960); details: HepG2 Attagene cis-factorial SOX reporter, mRNA; actives raise or lower the signal
How it was run: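 Endogenous factor activity in human liver HepG2 cells carrying transfected cis-regulated reporter units. RNA taken 24 h post-dose, reverse-transcribed, PCR-amplified and sized by capillary electrophoresis. Gain or loss of signal fitted relative to DMSO.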

[16] = target: Transcription factor Sp1 (Homo sapiens) (UniProt P08047); experiment: ATG_Sp1_CIS: Attagene CIS-FACTORIAL HepG2 Assay for human Specificity Protein 1 (Sp1) (AID 2282961); details: HepG2 Sp1 cis-reporter transcription, actives raise or lower the signal
How it was run: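 Transient MRTU-transfected HepG2, 24 h compound exposure. Total RNA → oligo(dT) RT → PCR of reporter → 6-FAM primer extension → HpaI digest → CE. Endpoint fitted both directions vs DMSO.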

[17] = ATG_SREBP_CIS: Attagene CIS-FACTORIAL HepG2 Assay for human Sterol Regulatory Element Binding (SREBP) (AID 2282962); details: HepG2 Attagene cis-factorial SREBP reporter, mRNA; actives raise or lower the signal
How it was run: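 In this cis-format assay, HepG2 liver cells express reporters controlled by promoter elements responsive to native transcription factors. Exposure lasts 24 h; reporter mRNA fluorescence from capillary electrophoresis gives the signal, fitted bidirectionally against DMSO.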

[18] = target: Signal transducer and activator of transcription 3 (Homo sapiens) (UniProt P40763); experiment: ATG_STAT3_CIS: Attagene CIS-FACTORIAL HepG2 Assay for human Signal Transducer and Activator of Transcription 3 (STAT3) (AID 2282963); details: HepG2, Attagene cis-factorial STAT3 reporter transcription; actives raise or lower the signal
How it was run: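 Readout: fluorescent reporter mRNA fragments resolved by capillary electrophoresis. Setup: HepG2 transfected with MRTUs reporting endogenous transcription-factor activity, dosed 24 h. Gain or loss of signal fitted bidirectionally against DMSO control.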

[19] = ATG_TA_CIS: Attagene CIS-FACTORIAL HepG2 Assay for human TA Basal Promoter (AID 2282964); details: HepG2 Attagene CIS-factorial TA basal promoter reporter; actives raise or lower the signal
How it was run: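 Steps: transfect HepG2 with MRTUs; dose 24 h; isolate RNA, DNase-treat, reverse-transcribe; PCR and FAM-label reporter cDNA; digest with HpaI 2h at 37 C; run capillary electrophoresis. Activity fitted both directions against DMSO.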

Transcription factor Sp1 (Homo sapiens), sequence (P08047 whole entry, looked up): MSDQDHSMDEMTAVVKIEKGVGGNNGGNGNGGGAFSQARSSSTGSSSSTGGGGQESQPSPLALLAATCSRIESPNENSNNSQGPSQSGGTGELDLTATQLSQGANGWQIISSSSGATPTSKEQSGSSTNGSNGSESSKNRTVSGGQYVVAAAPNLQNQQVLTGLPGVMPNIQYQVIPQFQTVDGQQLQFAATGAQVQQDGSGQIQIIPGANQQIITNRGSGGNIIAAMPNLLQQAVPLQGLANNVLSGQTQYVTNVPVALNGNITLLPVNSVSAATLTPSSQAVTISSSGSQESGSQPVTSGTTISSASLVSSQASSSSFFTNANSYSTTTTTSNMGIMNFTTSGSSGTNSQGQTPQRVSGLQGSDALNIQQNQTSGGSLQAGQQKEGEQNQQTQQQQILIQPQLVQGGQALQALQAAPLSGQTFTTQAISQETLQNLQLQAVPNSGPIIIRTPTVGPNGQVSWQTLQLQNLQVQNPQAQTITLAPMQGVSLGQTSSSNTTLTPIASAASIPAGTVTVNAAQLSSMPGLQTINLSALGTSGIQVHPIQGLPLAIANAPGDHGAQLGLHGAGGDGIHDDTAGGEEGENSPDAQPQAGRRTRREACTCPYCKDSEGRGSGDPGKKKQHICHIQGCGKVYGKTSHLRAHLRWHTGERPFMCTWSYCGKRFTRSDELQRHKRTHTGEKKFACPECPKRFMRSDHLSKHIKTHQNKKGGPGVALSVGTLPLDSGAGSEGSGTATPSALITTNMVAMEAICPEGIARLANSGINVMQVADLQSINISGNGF
Heat shock factor protein 1 (Homo sapiens), sequence (Q00613 whole entry, looked up, the tested form may be a part): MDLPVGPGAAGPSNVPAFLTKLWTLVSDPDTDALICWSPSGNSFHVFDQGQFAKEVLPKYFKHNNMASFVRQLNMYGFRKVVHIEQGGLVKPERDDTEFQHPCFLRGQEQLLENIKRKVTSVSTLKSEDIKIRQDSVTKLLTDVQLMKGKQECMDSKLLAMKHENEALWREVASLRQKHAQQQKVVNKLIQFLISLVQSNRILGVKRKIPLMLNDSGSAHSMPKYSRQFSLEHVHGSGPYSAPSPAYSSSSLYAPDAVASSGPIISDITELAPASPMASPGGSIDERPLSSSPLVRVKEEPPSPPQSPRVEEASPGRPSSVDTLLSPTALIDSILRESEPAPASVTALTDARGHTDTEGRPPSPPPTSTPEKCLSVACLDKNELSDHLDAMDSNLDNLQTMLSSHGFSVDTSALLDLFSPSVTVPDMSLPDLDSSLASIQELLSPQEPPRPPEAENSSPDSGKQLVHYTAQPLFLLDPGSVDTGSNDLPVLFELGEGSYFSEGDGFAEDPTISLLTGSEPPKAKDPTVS
Hepatocyte nuclear factor 6 (Homo sapiens), sequence (Q9UBC0 whole entry, looked up): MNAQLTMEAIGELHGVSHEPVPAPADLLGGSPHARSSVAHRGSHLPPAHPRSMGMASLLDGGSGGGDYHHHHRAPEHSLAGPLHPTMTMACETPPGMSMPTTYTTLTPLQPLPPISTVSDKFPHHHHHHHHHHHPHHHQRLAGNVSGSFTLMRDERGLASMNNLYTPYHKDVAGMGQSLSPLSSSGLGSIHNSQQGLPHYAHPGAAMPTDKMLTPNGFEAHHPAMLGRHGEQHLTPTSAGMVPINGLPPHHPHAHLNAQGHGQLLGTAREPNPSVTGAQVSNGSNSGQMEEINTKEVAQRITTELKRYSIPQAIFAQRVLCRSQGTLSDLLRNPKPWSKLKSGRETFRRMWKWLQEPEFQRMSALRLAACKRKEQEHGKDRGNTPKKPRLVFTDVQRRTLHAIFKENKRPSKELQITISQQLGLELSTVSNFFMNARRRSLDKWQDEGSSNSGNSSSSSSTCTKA
Hypoxia-inducible factor 1-alpha (Homo sapiens), sequence (Q16665 whole entry, looked up, the tested form may be a part): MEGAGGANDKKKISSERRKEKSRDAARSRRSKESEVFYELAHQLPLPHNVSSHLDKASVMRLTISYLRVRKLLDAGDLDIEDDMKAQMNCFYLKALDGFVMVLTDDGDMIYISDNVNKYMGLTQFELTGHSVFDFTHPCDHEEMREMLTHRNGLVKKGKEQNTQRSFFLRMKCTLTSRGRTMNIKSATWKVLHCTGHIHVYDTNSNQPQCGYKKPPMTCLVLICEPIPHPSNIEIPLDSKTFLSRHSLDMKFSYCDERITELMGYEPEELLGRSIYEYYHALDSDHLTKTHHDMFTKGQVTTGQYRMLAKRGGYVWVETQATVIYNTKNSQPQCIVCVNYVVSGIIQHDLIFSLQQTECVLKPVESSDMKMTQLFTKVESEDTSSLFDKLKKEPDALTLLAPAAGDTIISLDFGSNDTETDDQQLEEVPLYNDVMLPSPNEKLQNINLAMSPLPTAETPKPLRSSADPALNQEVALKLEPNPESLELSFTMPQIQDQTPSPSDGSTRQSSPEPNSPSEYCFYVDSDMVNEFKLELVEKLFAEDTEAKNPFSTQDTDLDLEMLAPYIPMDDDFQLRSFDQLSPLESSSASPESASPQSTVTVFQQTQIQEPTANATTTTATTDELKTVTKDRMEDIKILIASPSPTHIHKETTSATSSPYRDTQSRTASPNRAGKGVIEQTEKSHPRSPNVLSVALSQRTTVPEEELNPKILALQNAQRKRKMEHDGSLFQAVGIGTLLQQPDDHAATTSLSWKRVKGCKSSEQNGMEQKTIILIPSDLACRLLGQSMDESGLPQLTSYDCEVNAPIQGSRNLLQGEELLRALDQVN
Paired box protein Pax-6 (Homo sapiens), sequence (P26367 whole entry, looked up): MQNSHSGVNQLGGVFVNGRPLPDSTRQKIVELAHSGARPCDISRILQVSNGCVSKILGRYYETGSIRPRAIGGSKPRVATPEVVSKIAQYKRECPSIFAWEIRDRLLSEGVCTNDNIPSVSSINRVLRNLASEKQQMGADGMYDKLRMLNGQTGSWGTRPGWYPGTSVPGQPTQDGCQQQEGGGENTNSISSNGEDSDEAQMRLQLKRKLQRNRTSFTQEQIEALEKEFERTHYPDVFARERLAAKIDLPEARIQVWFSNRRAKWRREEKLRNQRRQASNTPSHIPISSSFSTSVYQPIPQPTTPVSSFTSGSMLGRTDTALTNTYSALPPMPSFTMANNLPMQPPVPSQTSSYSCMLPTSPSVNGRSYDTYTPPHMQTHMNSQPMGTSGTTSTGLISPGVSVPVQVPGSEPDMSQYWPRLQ
Signal transducer and activator of transcription 3 (Homo sapiens), sequence (P40763 whole entry, looked up, the tested form may be a part): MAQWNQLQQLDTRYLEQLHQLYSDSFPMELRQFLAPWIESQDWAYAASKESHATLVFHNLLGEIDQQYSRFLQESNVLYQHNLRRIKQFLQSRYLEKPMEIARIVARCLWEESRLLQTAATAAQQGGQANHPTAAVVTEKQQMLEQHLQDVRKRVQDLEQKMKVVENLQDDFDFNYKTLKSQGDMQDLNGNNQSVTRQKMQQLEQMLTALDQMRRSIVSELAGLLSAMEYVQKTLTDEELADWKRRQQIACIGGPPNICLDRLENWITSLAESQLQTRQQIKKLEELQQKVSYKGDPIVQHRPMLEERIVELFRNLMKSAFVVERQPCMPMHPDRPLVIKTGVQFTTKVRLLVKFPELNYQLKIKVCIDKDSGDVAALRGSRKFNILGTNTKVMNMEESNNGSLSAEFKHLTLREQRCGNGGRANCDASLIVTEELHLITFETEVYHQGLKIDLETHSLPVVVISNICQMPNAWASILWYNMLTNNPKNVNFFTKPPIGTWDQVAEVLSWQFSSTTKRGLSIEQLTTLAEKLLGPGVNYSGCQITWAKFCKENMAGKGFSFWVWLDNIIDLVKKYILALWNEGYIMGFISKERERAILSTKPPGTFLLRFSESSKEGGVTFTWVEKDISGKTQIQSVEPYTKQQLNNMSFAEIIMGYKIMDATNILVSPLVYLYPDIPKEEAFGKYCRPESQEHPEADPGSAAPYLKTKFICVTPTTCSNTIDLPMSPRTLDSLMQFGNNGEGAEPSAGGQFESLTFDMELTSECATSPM

| Compound | outcome [1] | outcome [2] | outcome [3] | outcome [4] | outcome [5] | outcome [6] | outcome [7] | outcome [8] | outcome [9] | outcome [10] | outcome [11] | outcome [12] | outcome [13] | outcome [14] | outcome [15] | outcome [16] | outcome [17] | outcome [18] | outcome [19] | AC50 [12] |
| --- | --- | --- | --- | --- | --- | --- | --- | --- | --- | --- | --- | --- | --- | --- | --- | --- | --- | --- | --- | --- |
| CC(C)N(c1ccccc1)C(C)C | inactive | inactive | inactive | inactive | inactive | inactive | inactive | inactive | inactive | inactive | inactive | inactive | inactive | inactive | inactive | inactive | inactive | inactive | inactive | – |
| CCCCCCCCCCCCN1CCOCC1 | inactive | inactive | inactive | inactive | inactive | inactive | inactive | inactive | inactive | inactive | inactive | inactive | inactive | inactive | – | inactive | inactive | inactive | inactive | – |
| CC(=O)C1C(=O)C=C(C)OC1=O (stereo unspecified) | inactive | inactive | inactive | inactive | inactive | inactive | inactive | inactive | inactive | inactive | inactive | inactive | inactive | inactive | inactive | inactive | inactive | inactive | inactive | – |
| O=c1cc[nH]cc1 | inactive | inactive | inactive | inactive | inactive | inactive | inactive | inactive | inactive | inactive | inactive | – | inactive | – | inactive | inactive | inactive | inactive | inactive | 21 µM (active) |
| CC(C)CCOC(=O)CC(C)C | inactive | inactive | inactive | inactive | inactive | inactive | inactive | inactive | inactive | inactive | inactive | inactive | inactive | inactive | inactive | inactive | inactive | inactive | inactive | – |
| CC(C)COC(=O)c1ccccc1O | inactive | inactive | inactive | inactive | inactive | inactive | inactive | inactive | inactive | inactive | inactive | – | inactive | inactive | inactive | inactive | inactive | inactive | inactive | 44.8 µM (active) |
| C=C/C(C)=C/C/C=C(\C)CCC=C(C)C | inactive | inactive | inactive | inactive | inactive | inactive | inactive | inactive | inactive | inactive | inactive | – | inactive | inactive | inactive | inactive | inactive | inactive | inactive | 3.8 µM (active) |
